Test [1] is described as follows: qHTS assay to test for compound auto fluorescence at 535 nm (green) in HEK293 cells (AID 720680).
Test [2] is described as follows: qHTS assay to test for compound auto fluorescence at 460 nm (blue) in HEK293 cell free culture (AID 720681). In short, it runs like this:
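Compounds were added to cell-free DMEM with 10% FBS and fluorescence read directly. The blue channel used 405 nm excitation and 460 nm emission, with triamterene as the reference fluorophore.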
In general terms: qHTS replaces the single test concentration by a dilution series.

Test [3] is described as follows: qHTS assay to test for compound auto fluorescence at 535 nm (green) in HEK293 cell free culture (AID 720682). In short, it runs like this:
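Cell-free medium (DMEM, 10% FBS) receives compound or DMSO by pintool. Plate read directly at Ex 485/Em 535 nm. Signal converted to fluorescein equivalency.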

The nature of test [4]: qHTS assay to test for compound auto fluorescence at 590 nm (red) in HEK293 cell free culture (AID 720683). In short, it runs like this: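 Cell-free wells of DMEM with 10% FBS received compound, and intrinsic fluorescence was read at excitation/emission 540/590 nm. Values expressed as equivalence to Rose Bengal sodium.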
Test [5] is described as follows: qHTS assay to test for compound auto fluorescence at 590 nm (red) in HepG2 cell free culture (AID 720684). In a few lines:
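Auto fluorescence equivalency versus Rose Bengal sodium, red channel Ex/Em 540/590 nm; compounds in cell-free MEM/10% FBS; DMSO vehicle control.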

A short description of test [6]: qHTS assay to test for compound auto fluorescence at 460 nm (blue) in HepG2 cell free culture (AID 720685). In a few lines:
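Cell-free plates of MEM plus 10% FBS received 23 nL compound or DMSO vehicle; blue-channel (405/460 nm) intensity scored against triamterene as reference fluorophore.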

Test [7] can be described thus: qHTS assay to test for compound auto fluorescence at 535 nm (green) in HepG2 cell free culture (AID 720686).
Test [8] is described as follows: qHTS assay to test for compound auto fluorescence at 460 nm (blue) in HepG2 cells (AID 720687). In short, it runs like this:
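HepG2 cells in MEM with 10% FBS, attached overnight at 37 C, were exposed to compound or DMSO for 1 hr at 37 C, 5% CO2. Blue fluorescence was read at 405/460 nm, with triamterene as reference fluorophore.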

Test [9] in a line: qHTS assay to identify small molecule antagonists of the glucocorticoid receptor (GR) signaling pathway - cell viability counter screen (AID 720693). Also: nearly all actives have a fitted effect of over 55% in size. Also: potency is read from the fitted curve at half-maximal effect.
The nature of test [10]: qHTS assay for identifying genotoxic compounds that show differential cytotoxicity against isogenic chicken DT40 cell lines with known DNA damage response pathways - wild type cell line (AID 743012). Also: nearly all actives have a fitted effect of over 60% in size. Also: potency is read from the fitted curve at half-maximal effect. In a few lines: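 Viability of DNA repair-proficient chicken DT40 cells was assessed by CellTiter-Glo luminescence following 40 h compound exposure at 37 C/5% CO2.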
The nature of test [11]: qHTS assay for identifying genotoxic compounds that show differential cytotoxicity against isogenic chicken DT40 cell lines with known DNA damage response pathways - Rev3 mutant cell line (AID 743014). Also: nearly all actives have a fitted effect of over 55% in size. Also: potency is read from the fitted curve at half-maximal effect.
Test [12] is described as follows: qHTS assay for identifying genotoxic compounds that show differential cytotoxicity against isogenic chicken DT40 cell lines with known DNA damage response pathways - Rad54/Ku70 mutant cell line (AID 743015). Also: nearly all actives have a fitted effect of over 60% in size. Also: potency is read from the fitted curve at half-maximal effect.
Test [13] can be described thus: qHTS assay to identify small molecule antagonists of the androgen receptor (AR) signaling pathway - cell viability counter screen (AID 743033; also: nearly all actives have a fitted effect of over 45% in size).
A short description of test [14]: qHTS assay to identify small molecule antagonists of the androgen receptor (AR) signaling pathway using the MDA cell line - cell viability counter screen (AID 743041; also: nearly all actives have a fitted effect of over 45% in size; also: potency is read from the fitted curve at half-maximal effect). In a few lines:
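Compound exposure lasted 16 h at 37C in MDA-kb2 AR-luc cells stimulated with R1881. Protease-based CellTiter-Fluor reagent was applied for the final 30 min and fluorescence measured.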

Test [15] deals with Glucocorticoid receptor (Homo sapiens) (UniProt P04150). Nature of the test: qHTS assay to identify small molecule agonists of the glucocorticoid receptor (GR) signaling pathway (AID 720691; active = well fitted activation curve with a large enough effect in the signal ratio in the repeat runs, not every such curve was filed as active; inconclusive = weak or mixed curves, or effect the other way; inactive = no such curve, though single readings can be large or run the other way; the % refers to the signal ratio; also: potency is read from the fitted curve at half-maximal effect). In a few lines:
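Compounds in DMSO, alongside positive controls, were added to GR-bla HeLa reporter cells and incubated 18 h at 37 C; GRE-driven beta-lactamase was detected by fluorescence after 2 h with FRET substrate at room temperature.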

The target is the same in test [16]. Nature of the test: qHTS assay to identify small molecule antagonists of the glucocorticoid receptor (GR) signaling pathway (AID 720692; active = well fitted inhibition curve with a large enough effect in the signal ratio in the repeat runs, not every such curve was filed as active; inconclusive = weak or mixed curves, or effect the other way; inactive = no such curve, though single readings can be large or run the other way; the % refers to the signal ratio). In a few lines: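 In a 1536-well cell format, compounds were added 4 h after seeding GR-bla HeLa cells, together with dexamethasone at 5 nM final; reporter activity was measured by FRET-substrate fluorescence following 18 h at 37 C.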

Test [17] concerns the target Androgen receptor (Homo sapiens) (UniProt P10275). Nature of the test: qHTS assay to identify small molecule agonists of the androgen receptor (AR) signaling pathway using the MDA cell line (AID 743040; also: nearly all actives have a fitted effect of over 20% in size). In short, it runs like this:
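Testing was done with the MDA-kb2 AR-luc line, a human breast carcinoma stably transfected with MMTV-luciferase containing AR and GR response elements. Cells were exposed 16 h at 37C before ONE-Glo luminescence detection.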

For test [18] the target is unchanged. Nature of the test: qHTS assay to identify small molecule antagonists of the androgen receptor (AR) signaling pathway using the MDA cell line (AID 743042; also: nearly all actives have a fitted effect of over 55% in size). In a few lines:
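MDA-kb2 breast carcinoma cells carrying MMTV-luciferase (AR/GR responsive) were co-treated with compounds and the agonist R1881 for 16 h at 37C. Inhibition read as ONE-Glo luminescence; CellTiter-Fluor fluorescence measured in parallel for cytotoxicity.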

Values joined by “and” are separate entries in the source; they are usually repeats but may differ in a detail not shown here. Identical values can stand only once. Where a structure was tested more than once in an assay, its records may differ in their call. Active and inactive are the calls of the source. Unless noted, calls follow the shape of the dose curve; as a rule, active = well fitted curve in the direction sought with a large enough effect in the repeat runs; inconclusive = weak or mixed curves; inactive = no such curve, though single readings can be large; an effect the other way counts as inactive or inconclusive.

Chain of Androgen receptor (Homo sapiens) (P10275 whole entry, looked up): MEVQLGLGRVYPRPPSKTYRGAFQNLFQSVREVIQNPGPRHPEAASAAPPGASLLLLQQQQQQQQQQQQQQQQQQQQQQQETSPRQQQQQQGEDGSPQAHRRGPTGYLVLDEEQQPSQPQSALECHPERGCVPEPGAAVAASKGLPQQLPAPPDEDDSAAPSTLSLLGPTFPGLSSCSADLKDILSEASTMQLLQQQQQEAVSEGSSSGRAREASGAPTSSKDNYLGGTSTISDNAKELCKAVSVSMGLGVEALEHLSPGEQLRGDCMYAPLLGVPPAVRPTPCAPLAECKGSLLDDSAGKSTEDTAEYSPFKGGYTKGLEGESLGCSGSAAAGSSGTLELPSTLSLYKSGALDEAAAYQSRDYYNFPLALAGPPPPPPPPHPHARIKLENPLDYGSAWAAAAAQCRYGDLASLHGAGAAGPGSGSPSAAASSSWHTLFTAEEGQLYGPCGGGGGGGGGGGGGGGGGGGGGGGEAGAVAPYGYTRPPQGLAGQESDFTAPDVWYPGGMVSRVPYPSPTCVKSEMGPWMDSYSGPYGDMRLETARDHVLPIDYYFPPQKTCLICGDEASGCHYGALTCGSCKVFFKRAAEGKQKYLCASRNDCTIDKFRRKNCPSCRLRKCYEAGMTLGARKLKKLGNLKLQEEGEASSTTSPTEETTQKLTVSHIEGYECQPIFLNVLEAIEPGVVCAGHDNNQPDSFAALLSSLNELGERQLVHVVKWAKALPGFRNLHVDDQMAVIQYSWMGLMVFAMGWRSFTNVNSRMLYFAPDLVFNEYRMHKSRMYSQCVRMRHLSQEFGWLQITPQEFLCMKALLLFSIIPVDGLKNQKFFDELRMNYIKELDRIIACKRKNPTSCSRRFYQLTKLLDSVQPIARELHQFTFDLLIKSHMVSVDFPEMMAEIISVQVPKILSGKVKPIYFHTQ
Chain of Glucocorticoid receptor (Homo sapiens) (P04150 whole entry, looked up): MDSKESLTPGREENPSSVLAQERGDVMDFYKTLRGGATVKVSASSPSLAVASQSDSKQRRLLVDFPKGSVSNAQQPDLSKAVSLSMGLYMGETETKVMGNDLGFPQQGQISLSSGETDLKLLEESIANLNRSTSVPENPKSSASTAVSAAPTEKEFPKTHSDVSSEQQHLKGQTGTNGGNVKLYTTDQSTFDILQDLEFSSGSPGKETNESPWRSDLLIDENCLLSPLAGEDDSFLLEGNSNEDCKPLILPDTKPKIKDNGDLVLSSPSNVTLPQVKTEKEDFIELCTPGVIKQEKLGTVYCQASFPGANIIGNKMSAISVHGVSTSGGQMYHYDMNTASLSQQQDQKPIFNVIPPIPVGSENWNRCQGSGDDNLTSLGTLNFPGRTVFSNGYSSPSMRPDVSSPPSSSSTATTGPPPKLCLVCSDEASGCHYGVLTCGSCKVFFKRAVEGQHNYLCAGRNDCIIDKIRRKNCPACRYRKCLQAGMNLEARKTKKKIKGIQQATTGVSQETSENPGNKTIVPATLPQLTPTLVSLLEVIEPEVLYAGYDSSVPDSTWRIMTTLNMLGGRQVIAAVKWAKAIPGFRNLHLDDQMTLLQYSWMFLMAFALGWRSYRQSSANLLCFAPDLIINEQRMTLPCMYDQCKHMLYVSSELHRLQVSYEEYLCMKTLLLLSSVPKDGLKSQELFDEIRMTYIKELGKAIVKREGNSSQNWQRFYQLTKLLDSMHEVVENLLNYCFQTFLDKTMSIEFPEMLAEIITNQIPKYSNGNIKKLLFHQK

On to `O=S1(=O)OC(c2ccc(O)cc2)(c2ccc(O)cc2)c2ccccc21`, for which the Potency entry in test [1], in [2], in [3], in [4], in test [5] and in test [6] was “inactive” throughout. The Potency entry in test [7], in test [8], in [9], in test [10], in test [11] and in test [13] was “inactive” throughout. Besides, the Potency result is “inactive and 43.3 µM (active)” in [12]; 48.6 µM (active) and 61.1 µM (active) in test [14].
For the compound `Nc1ccc(S(N)(=O)=O)cc1`, the Potency result in test [1], in [2], in test [3], in test [4], in test [5] and in test [6] was “inactive” each time. Also, the Potency result in test [7], in test [8], in test [15], in test [16], in [9] and in test [10] was “inactive” throughout. The Potency entry in test [13] and in test [14] was “inactive” in each case. The Potency in [11] is 68.9 µM (active) and inactive; in [12] it was “inactive and 61.4 µM (active)”.
For the compound `O=c1[nH]cnc2c1ncn2[C@H]1CC[C@@H](CO)O1`, the Potency result in [1], in test [2], in [3], in [4], in test [5] and in [7] was “inactive” in each case. Moreover, the Potency entry in [8], in [15], in test [16], in test [9], in test [10] and in [13] was “inactive” throughout. In test [14], the Potency result is “inactive”. Further, in test [12], the Potency result is “inactive and 61.1 µM (active)”.
For `O=CC(=O)c1ccccc1`, the Potency result in [1], in [2], in test [3], in test [4], in test [5] and in test [7] was “inactive” in each case. In addition, the Potency result in test [8], in test [15], in test [16], in test [9], in [10] and in test [12] was “inactive” in each case. The Potency result in [13] and in test [14] was “inactive” throughout.
For the compound `CC1(C)O[C@@H]2C[C@H]3[C@@H]4CCC5=CC(=O)C=C[C@]5(C)[C@@]4(F)[C@@H](O)C[C@]3(C)[C@]2(C(=O)CO)O1`, the Potency entry in [1], in test [2], in [3], in test [4], in test [6] and in [7] was “inactive” each time. Also, the Potency entry in test [8], in test [9], in [10], in test [11], in [12] and in [13] was “inactive” each time. In addition, the Potency entry in test [14] is “inactive”. Further, in test [15], the Potency is 3 nM [inconclusive] (active) and 349 nM [inconclusive] (active) and 1.4 nM (active).
As for `CS(=O)(=O)OCCCCOS(C)(=O)=O`, the Potency entry in test [1], in [2], in test [3], in test [4], in test [5] and in test [7] was “inactive” each time. Moreover, the Potency entry in test [8], in [9], in [10], in test [11], in [12] and in [13] was “inactive” each time. Also, the Potency entry in test [14] is “inactive”.
With `CCCCC(CC)C(=O)O` (centres undefined), the Potency entry in test [1], in [2], in [3], in test [4], in [5] and in [7] was “inactive” throughout. For the same compound, the Potency entry in test [8], in test [9], in [13] and in [14] was “inactive” each time.
For the compound `CCCCNC(=O)NS(=O)(=O)c1ccc(C)cc1`, the Potency entry in [1], in test [2], in test [3], in [4], in test [6] and in [7] was “inactive” throughout. The Potency entry in test [8], in test [15], in [16], in test [9], in test [10] and in test [11] was “inactive” throughout. Further, the Potency entry in [12], in test [13] and in test [14] was “inactive” each time.
With `COc1ccc2c(c1)c(CC(=O)O)c(C)n2C(=O)c1ccc(Cl)cc1`, the Potency result in test [1], in [2], in [3], in test [4], in test [5] and in [7] was “inactive” throughout. In addition, the Potency result in [8], in test [15], in test [9], in test [10], in test [11] and in [12] was “inactive” throughout. Also, the Potency entry in test [13], in test [14] and in [18] was “inactive” each time. The outcome in test [17] was inactive.
For the compound `CC(C)c1c(C(=O)Nc2ccccc2)c(-c2ccccc2)c(-c2ccc(F)cc2)n1CC[C@@H](O)C[C@@H](O)CC(=O)O`, the Potency entry in test [1], in [2], in test [3], in test [4], in [5] and in test [7] was “inactive” throughout. For the same compound, the Potency entry in test [8], in test [15], in test [9], in test [13] and in test [14] was “inactive” in each case.
As to `O=C(Nc1ncc([N+](=O)[O-])s1)c1cccs1`, the Potency entry in [1], in test [2], in [3], in test [4], in [6] and in test [7] was “inactive” in each case. The Potency result in [8], in test [15] and in test [18] was “inactive” in each case. Further, the Potency in [9] is 9.52 µM (active); in test [10], 23.7 µM (active); in test [11], 29.8 µM (active); in test [12], 26.6 µM (active). In addition, the compound was classed as inactive in test [17].
With `CN1[C@@H]2CC(OC(=O)[C@H](CO)c3ccccc3)C[C@H]1[C@@H]1O[C@@H]12` (some centres undefined), the Potency entry in test [1], in test [2], in [3], in [4], in [5] and in test [7] was “inactive” in each case. The Potency result in [8], in test [9], in [13] and in test [14] was “inactive” each time.
As for `CC(=O)CCC(=O)O`, the Potency result in test [1], in test [2], in test [3], in test [4], in test [6] and in test [7] was “inactive” throughout. The Potency entry in test [8], in [15], in test [16], in [9], in [10] and in test [11] was “inactive” throughout. The Potency entry in test [12], in test [13] and in test [14] was “inactive” each time.
As for `OC[C@H]1O[C@H](O[C@]2(CCl)O[C@H](CCl)[C@@H](O)[C@@H]2O)[C@H](O)[C@@H](O)[C@H]1Cl`, the Potency result in test [1], in [2], in test [3], in [4], in test [6] and in test [7] was “inactive” each time. The Potency entry in test [8], in test [15], in test [16], in [9], in test [10] and in test [11] was “inactive” each time. The Potency entry in test [12], in [13] and in test [14] was “inactive” in each case.
With `CC(O)(P(=O)(O)O)P(=O)(O)O`, the Potency result in test [1], in test [2], in [3], in [4], in [5] and in test [7] was “inactive” each time. The Potency result in test [8], in test [9], in [10], in test [11], in [12] and in [13] was “inactive” in each case. In addition, the Potency result in [14] is “inactive”.
